In PubChem BioAssay AID493067 (National Center for Advancing Translational Sciences (NCATS), 2011):
Records with an inconclusive call do not appear. The source made the active and inactive calls. The call rests on the fitted dose curve; in most records, active means well fitted activation curve with a large enough effect; inconclusive means small, poorly fitted or top-dose-only effect; inactive means flat fitted curve, though single readings scatter.

Assay: Confirmation Concentration-Response Assay for qHTS Assay for Epigenetic Modulators
Conditions: murine C127i LDR cells, GFP reporter derepression, 30 h
Excerpt: NIH Molecular Libraries Screening Centers Network [MLSCN] NIH Chemical Genomics Center [NCGC] MLSCN Grant: 1 X01 MH079860-01 Assay Provider: Elisabeth D. Martinez, University of Texas SW Medical Center NCGC Assay Overview: This assay, used for the primary screen, was employed here to confirm actives identified from the Locus Derepression (LDR) assay (PubChem AID 1865). The LDR assay detects the derepression of a GFP reporter that is stably integrated in a region of the genome of murine c127i mammary cells that is presumably silenced. Compounds that derepress or induce this reporter locus are identified by enumerating GFP positive cells using an Acumen Explorer Ex3 (TTP Labtech) laser-scanning microplate cytometer.
NCGC Assay Protocol Summary: Three hundred LDR cells in 5 uL per well were dispensed into black, clear-bottom 1536-well plates. Twenty-three nL compound was transferred to the assay plate and cells were incubated 30 hours at 37 C. Medium was removed, cells were washed two times with PBS, and GFP-positive cells were enumerated as fluorescent objects between the sizes of 20 to 120 um width and depth using an Acumen Explorer Ex3 (TTP Labtech) laser-scanning microplate cytometer. For further details, see Johnson, RL, Huang, W, Jadhav, A, Austin, CP, Inglese, J, Martinez, ED (2008). A quantitative high-throughput screen identifies potential epigenetic modulators of gene expression. […]

Which Potency does the source give for `O=C1NC(=O)N(CCc2ccc(F)cc2)C(=O)/C1=C/C=C/c1ccccc1` here?
The Potency was 12.6 µM (active).
